Among the data in PubChem BioAssay AID1794845 (National Center for Advancing Translational Sciences (NCATS), 2023) are outcome values, retold here.

The campaign covered roughly 6,900 compounds. Fewer than 10 were called active. Calls come from the whole dose curve; as a rule, active = well fitted curve in the direction sought with a large enough effect; inconclusive = small, poorly fitted or top-dose-only effect, or another doubt; inactive = no such curve, though single readings can be large or run the other way. These entries were drawn from the full list.

The target of the assay is Metallo-beta-lactamase type 2 (Klebsiella pneumoniae) (UniProt C7C422). Put plainly: qHTS to identify inhibitors of the New Delhi Metallo-beta-lactamase (NDM): primary screen against the NCATS Gemini Collection. The following applies: NDM-1 enzyme, meropenem hydrolysis, absorbance 300 nm; series mostly up to 38.4 µM. The text has this: Assay Submitter (PI): James Inglese Ph.D., Patricia Dranchak Ph.D., Mahesh Aitha Ph.D. Assay Development and Screening Technology Laboratory (ADST) National Center for Advancing Translational Sciences (NCATS), Rockville, MD National Institute of Health (NIH), Bethesda, Maryland The metallo-beta-lactamases (MBL) are a main antibiotic resistance mechanism evolved by bacteria. There is an urgent clinical need for MBL inhibitors to mitigate this growing threat. To support a machine-based learning study, qHTS has been used to experimentally test inhibitors identified by prediction tools.
Chain of Metallo-beta-lactamase type 2 (Klebsiella pneumoniae) (C7C422 whole entry, looked up): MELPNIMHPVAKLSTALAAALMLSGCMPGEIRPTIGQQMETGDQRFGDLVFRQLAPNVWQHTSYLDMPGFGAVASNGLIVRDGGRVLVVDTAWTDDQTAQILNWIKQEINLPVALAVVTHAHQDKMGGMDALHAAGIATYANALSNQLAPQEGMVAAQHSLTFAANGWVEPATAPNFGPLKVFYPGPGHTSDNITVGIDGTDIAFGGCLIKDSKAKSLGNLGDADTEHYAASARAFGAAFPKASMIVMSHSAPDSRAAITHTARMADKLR
PROTOCOL TABLE (as described by Inglese et al., 2007) SEQUENCE No. (e.g., 1, 2, 3, etc.); […] (e.g., enzyme, Incubation, Reagent, etc.); VALUE; DESCRIPTION 1; NDM-1; 4 uL of 3 nM enzyme [2 nM final] in 50 mM HEPES (pH 7.0), 1 uM […], 0.01% Tween20; Use BioRaptr to dispense into Aurora black, clear bottom low base 1536-well plates 2; Compounds; 23 nL; Use Pin Tool (Wako) to transfer DMSO control and library compounds in DMSO 3; Incubate; >30 min 4; Reagent; 2 uL of 150 uM meropenem [50 uM final] 5; Incubate; 30 min. 6; Detector; Absorbance at 300 nm (bandwidth = 5 nm, 25 flashes/well) on Tecan Infinity NOTES (numbers refer to sequence above) 1; Column 1 of each plate received assay buffer without enzyme and columns 2-48 received enzyme for a final assay concentration of 2 nM. 2; Control plate contained DMSO in columns 1, 2, 3, and 4. 3; Compound interaction with enzyme. 4; Meropenem substrate was prepared in the same assay buffer as step 1 for a final assay concentration of 50 uM and added to all wells across the assay plates. 5; Substrate interaction with enzyme, plateau phase of kinetics. 6; Default reader settings were applied for absorbance read at 300 nm, bandwidth = 5 nm, 25 flashes/well. References: Inglese J, Shamu CE, Guy RK. 2007. Reporting data from high-throughput screening of small-molecule libraries. Nat Chem Biol. doi:10.1038/nchembio0807-438 Yasgar A, Shinn P, Jadhav A, Auld D, Michael S, Zheng W, Austin CP, Inglese J, Simeonov A. 2008. Compound Management for Quantitative High-Throughput Screening. J Lab Autom 13:79 - 89. doi:10.1016/j.jala.2007.12.004
Turning to `COc1ccc2c(c1)c(CN1C[C@@H](CO)[C@H](c3nc(C)no3)C1)cn2C`, the molecule was called inactive. On to `Nc1nc(CCC(=O)N[C@@H]2COCC[C@H]2Oc2ccc(CO)cc2)cs1`, for which the result was inactive. For `Cc1cccc2c1O[C@H]1[C@H](CO)CN([S+](=O)([O-])c3cccs3)[C@@H]21`, the molecule was classed as inactive. Turning to `Cc1cccc(C(=O)N2CC[C@H]3C(=O)NCCCCCCN(Cc4ccncc4)[C@@H]3C2)c1`, the outcome was inactive. As for `Fc1ccc2nc(CO[C@H]3CN(C4CCOCC4)C[C@H]3F)[nH]c2c1`, the result was inactive. Consider `O=C(c1ccccc1)N1CCC2(CC(Cc3ccccc3)=NO2)C1` (stereo not drawn), for which the call was inactive. On to `CCc1nc2c(c(-c3ccc(O)cc3)n1)CN(Cc1ccc(NC(C)=O)cc1)CC2`, for which the outcome was inactive. As to `Cc1ncnc(N2CCN(C(=O)C3CCN(C(=O)C4CC4)CC3)CC2)c1C`, the result was inactive. The entry for `O=C(CC1CCOCC1)Nc1ccc(N2CCOCC2)cc1` is “inactive”; for `CCNc1ncc(C(=O)N[C@H](C2CCNCC2)C2CC(O)C2)cn1` (stereo partly drawn) it is “inactive”; for `CCOC(=O)C1(Cc2ccccc2F)CCCN(C(=O)c2ccc3c(c2)OCCO3)C1` (stereo not drawn) it is “inactive”.

As for `O=C(NC1CC(c2nnc(CO)n2C2CC2)C1)c1ccc2c(c1)CCO2` (stereo not drawn), the molecule was called inactive.

On to `Nc1nc(CCCNC(=O)C2CC(=O)N(Cc3ccccn3)C2)cs1` (stereo not drawn), for which the result was inactive.

Turning to `Fc1ccc(-c2cccc(CN3CC4CCC(C3)N4c3ccc(C(F)(F)F)cc3)c2)c(F)c1`, the molecule was classed as inactive.

As for `CC(=O)Nc1cccc(-c2ncc3c(n2)OCCN(CC2CC2)C3=O)c1`, the molecule was classed as inactive. Next, `CN(C)CC1(O)CCN(C(=O)Cn2cc(C(=O)C3CC3)c3ccccc32)C1` (stereo not drawn): “inactive”.

For `Nc1ncccc1CNC(=O)[C@H]1CCC[C@H](O)C1`, the outcome was inactive. Take `COc1ccc(-c2cc(-c3ccncc3)cn3cncc23)cc1`: the call was inactive. For `O=C1NCCOCCCN(S(=O)(=O)c2ccccc2)[C@H]2CCCC[C@@H]12`, the result was inactive. Regarding `Cc1cc(C(=O)N2CC(N(C(=O)NC(C)C)C3CCOCC3)C2)nn1C`, the result was inactive. Consider `Cc1[nH]c2ccccc2c1CC(=O)NCc1ccccc1-n1cncn1`, for which the outcome was inactive. The entry for `COC(=O)N1CCN(Cc2cc(=O)c3cc(F)ccc3[nH]2)CC1` is “inactive”; for `CCCN(C)C(=O)c1c(-c2ccc(F)cc2)noc1[C@H](C)O` it is “inactive”; for `O=C(NCc1nc(-c2ncccn2)no1)C1CC2(CCNCC2)CN1` (stereo not drawn) it is “inactive”. In the case of `CC(C)N1CC[C@@H]2[C@H]1C(=O)NC[C@H](CCC(=O)NCc1ccc(F)cc1)N2C`, the call was inactive. Take `Cc1cccc(O[C@H]2COCCN(c3nc4ccccc4o3)C2)n1`: the molecule was classed as inactive. As to `COc1ccc(NC(=O)C2CCN(C(=O)c3ncn4c3COC(c3ccccc3)C4)CC2)cc1Cl` (stereo not drawn), the call was inactive.

In the case of `CC1(NC(=O)C2CC2)CN(Cc2nc(-c3ccccc3OCc3ccccc3)cs2)C1`, the result was inactive. On to `N#Cc1ccccc1-c1cc2c(ccn2Cc2ccncc2)c(N2CCOCC2)n1`, for which the result was inactive.

For the molecule `COc1cc(CC2(CCC(=O)N3CCC(Oc4cccc(F)c4)CC3)CCC(=O)N2)ccc1F` (stereo not drawn), the molecule was called inactive. On to `CN1CCN([C@H]2[C@@H]3OC[C@@H](O3)[C@@H](NCc3ccc(-c4ccccc4)cc3)[C@@H]2O)CC1`, for which the molecule was classed as inactive. Turning to `CC(C)(C)c1nc(C(=O)NCc2cccnc2)n2ccccc12`, the outcome was inactive. On to `CN1CCN(C(=O)c2cncc(N[C@H]3C[C@@H]4OCC[C@H]34)n2)CC1`, for which the result was inactive. For the molecule `COc1ccc(C(=O)N2CCC3(CCC3OC)CC2)cn1` (stereo not drawn), the call was inactive. For `CCC1(N2CCN(S(=O)(=O)c3cccs3)CC2)CCN(S(C)(=O)=O)C1` (stereo not drawn), the molecule was called inactive. On to `Cn1cc(CN[C@H]2C[C@H]3C(=O)NC[C@@H](CCC(=O)NCc4ccccc4)N3C2)c2ccccc21`, for which the molecule was classed as inactive.

Regarding `CCc1nc(-c2c3n(c(=O)n(CC(=O)OC)c2=O)CCCC3)no1`, the molecule was classed as inactive. With `O=C(c1n[nH]c2ccccc12)N1CC2CC(C1)[C@H]1CCCC(=O)N1C2` (stereo partly drawn), the outcome was inactive.

On to `COCc1nnc2n1CCC(NC(=O)Cn1nc(C(F)(F)F)cc1C)CC2` (stereo not drawn), for which the molecule was classed as inactive. For `Cc1ccc(C(C(=O)O)N2CCC(C(=O)N3CCCC3)CC2)c(C)c1` (stereo not drawn), the molecule was called inactive.

Take `O=C(NCCCn1ccnn1)c1cccc(S(=O)(=O)N2CCOCC2)c1`: the result was inactive. For the molecule `CC(=O)N1CCC(N2CC[C@H](c3nc4ccccc4s3)C2)CC1`, the molecule was classed as inactive. With `N[C@H]1CN(C(=O)c2cccc(-n3cnnc3)c2)C[C@@H]1c1ccccc1`, the molecule was called inactive. The entry for `COCC1CN(Cc2c(C)n[nH]c2C)CC12CCNCC2` (stereo not drawn) is “inactive”; for `COc1ccc(Cn2c3c(c(=O)n2Cc2ccccc2)CCN(C(=O)CCc2cccnc2)C3)cc1` it is “inactive”.

On to `CCn1c(C(=O)OC)c(NC(C)=O)c2cc(NC(C)Cc3ccccc3OC)cnc21` (stereo not drawn), for which the result was inactive. `COc1cccc(CN2CC(Oc3ccccc3C(=O)NC3CC3)C2)c1`: the result was inactive.

Turning to `CN(Cc1cc(C[C@@H]2C[C@H](NC(=O)C(C)(C)C)C2(C)C)no1)c1ccccc1`, the result was inactive. Next, `Cc1cc2nc3n(c(=O)c2n1CC(=O)NC1CCCCC1)CCCCC3`: “inactive”. The entry for `COCCN1CCCCCC(O)c2cc(C(=O)NCc3ccc(F)cc3)ccc21` (stereo not drawn) is “inactive”. Regarding `O=C(CCn1ccn2nc3c(c2c1=O)CCCC3)N1CCSCC1`, the call was inactive. With `CCN(C1CCOCC1)C1CN(C(=O)c2ccccn2)C1`, the molecule was called inactive. Take `CN1CC[C@H]2CN(C(=O)c3scc4c3OCCO4)C[C@@]2(C(=O)O)C1`: the result was inactive. On to `Cc1cc(C(=O)N2CC[C@H](NS(=O)(=O)c3cn(C)cn3)C[C@H]2C(=O)N[C@H](Cc2c[nH]c3ccccc23)C(N)=O)n(C)n1`, for which the call was inactive. For the molecule `Cc1cccc(C(=O)N2CCCCCCN(C)C(=O)[C@@H]3CCC[C@@H]32)c1`, the call was inactive. On to `CCN(CC)C(=O)[C@@H]1C[C@@H](NC(=O)c2ccn(CC)c(=O)c2)CN1C(C)=O`, for which the molecule was classed as inactive. Next, `COC[C@@H]1CN(C(=O)Cc2c(C)noc2C)C[C@H]1c1ccccn1`: “inactive”; `O=C(NC1CCN(c2ccnc3ccnn23)C1)c1cc(F)ccc1Br` (stereo not drawn): “inactive”; `COCC(=O)N[C@H]1C[C@@H](CO)N(Cc2scnc2C)C1`: “inactive”. Regarding `COc1ccc2cc(C3CN(C(=O)CNC(=O)C(C)C)CCO3)ccc2c1` (stereo not drawn), the call was inactive. In the case of `COc1ccc(C(=O)Nc2ccc3c(c2)CN(CCc2ccccc2)C(=O)C(C)O3)cc1OC` (stereo not drawn), the molecule was classed as inactive.

In the case of `COc1ccc(-c2cn(C)c(=O)n3cc(CN4CCNC(=O)C4)nc23)cn1`, the call was inactive. With `CCCC(C)N1CC2(CCN(C(=O)c3cnn4c3CCCC4)CC2)OC1=O` (stereo not drawn), the outcome was inactive.
